For some of these results: Measured potencies and affinities stand elsewhere.
What was measured:
Design in all cases: scale not given: direction of the effect not stated beside the values
[1] = target: Protein translocase subunit SecA (Escherichia coli (strain K12)) (UniProt P10408); test: Assay to Identify E. coli SecA ATPase Inhibitors; format: functional; details: 30 µM
[2] = target: T1, Ubiquitin-activating enzyme e1, putative (Leishmania donovani (strain BPK282A1)) (UniProt E9BSI1); test: Leishmania donovani Ubiquitin Activating Enzyme (LdE1); format: functional; details: 30 µM
T1 sequence (whole entry): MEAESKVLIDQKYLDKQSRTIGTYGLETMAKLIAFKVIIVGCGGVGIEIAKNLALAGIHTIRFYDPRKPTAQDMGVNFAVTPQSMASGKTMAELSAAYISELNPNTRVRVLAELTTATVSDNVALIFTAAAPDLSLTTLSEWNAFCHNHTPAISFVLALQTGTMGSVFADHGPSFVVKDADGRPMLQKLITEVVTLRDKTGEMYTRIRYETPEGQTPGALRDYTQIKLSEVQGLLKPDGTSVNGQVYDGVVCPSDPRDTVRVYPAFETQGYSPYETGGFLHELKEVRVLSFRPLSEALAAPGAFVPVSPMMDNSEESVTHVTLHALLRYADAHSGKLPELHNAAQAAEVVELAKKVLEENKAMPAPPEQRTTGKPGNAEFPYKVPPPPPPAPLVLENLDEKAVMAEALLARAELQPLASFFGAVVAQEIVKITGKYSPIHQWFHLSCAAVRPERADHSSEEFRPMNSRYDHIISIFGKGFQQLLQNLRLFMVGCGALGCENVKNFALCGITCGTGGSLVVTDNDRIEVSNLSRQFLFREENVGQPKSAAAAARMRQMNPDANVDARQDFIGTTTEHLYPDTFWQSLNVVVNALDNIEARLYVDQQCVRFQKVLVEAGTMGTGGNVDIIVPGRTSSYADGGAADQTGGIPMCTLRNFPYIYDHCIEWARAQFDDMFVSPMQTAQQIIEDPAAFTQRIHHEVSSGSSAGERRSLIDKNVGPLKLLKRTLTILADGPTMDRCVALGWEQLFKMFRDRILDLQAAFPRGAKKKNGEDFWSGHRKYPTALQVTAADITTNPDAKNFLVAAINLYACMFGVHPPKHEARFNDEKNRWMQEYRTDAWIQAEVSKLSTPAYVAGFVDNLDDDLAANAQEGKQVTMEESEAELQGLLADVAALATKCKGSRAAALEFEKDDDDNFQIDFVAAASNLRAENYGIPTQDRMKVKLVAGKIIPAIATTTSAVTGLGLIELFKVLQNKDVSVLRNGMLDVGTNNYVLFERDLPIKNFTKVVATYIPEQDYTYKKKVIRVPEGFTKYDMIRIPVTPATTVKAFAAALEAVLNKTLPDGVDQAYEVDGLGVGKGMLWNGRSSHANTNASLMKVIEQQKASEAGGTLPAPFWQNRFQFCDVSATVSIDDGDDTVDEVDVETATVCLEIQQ

[3] = target: AMP-activated protein kinase, AMPK (Homo sapiens) (UniProt P54646+O43741+P54619+Q9UGJ0+Q9Y478+Q13131+Q9UGI9); test: AMP-dependent Kinase enzyme assay. An in vitro enzyme assay that detects ADP turnover that is directly proportional to AMPK activity. This uses naive AMPK that is activated during the assay with MK-8722; format: functional; details: 30 µM
[4] = target: Sialic acid-binding Ig-like lectin 9 (Homo sapiens) (UniProt Q9Y336); test: Hs-Siglec9 ALPHAscreen SOP 20170721; details: 10 µM
[5] = tested on: Trypanosoma cruzi; test: Trypanosoma cruzi phosphomannomutase and mannose-1-phosphate guanylyltransferase assay; format: functional; details: 10 µM
[6] = target: T2, Arginase-2, mitochondrial (Homo sapiens) (UniProt P78540); test: in vitro enzyme assay to detect the production of urea directly proportional to the activity of Arginase II; format: functional; details: 33.3 µM; note: in the data most compounds retested in dose-response had high values
T2 sequence (whole entry): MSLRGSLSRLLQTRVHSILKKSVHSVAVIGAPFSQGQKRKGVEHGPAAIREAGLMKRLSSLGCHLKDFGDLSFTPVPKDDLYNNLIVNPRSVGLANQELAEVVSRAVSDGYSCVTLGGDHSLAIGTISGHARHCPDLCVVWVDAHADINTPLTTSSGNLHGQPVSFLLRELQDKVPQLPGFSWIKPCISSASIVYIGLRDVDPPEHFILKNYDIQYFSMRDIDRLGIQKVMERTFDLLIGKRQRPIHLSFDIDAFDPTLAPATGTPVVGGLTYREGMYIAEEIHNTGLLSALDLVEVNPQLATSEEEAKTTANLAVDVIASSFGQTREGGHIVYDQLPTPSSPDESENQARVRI

[7] = target: T3, Proteasome subunit beta (Trypanosoma cruzi) (UniProt O96673); test: Trypanosoma cruzi proteasome chymotrypsin-like activity (TcProtChymo) assay.; note: in the data most compounds retested in dose-response had high values; format: functional; details: 9.37 µM
T3 sequence (whole entry): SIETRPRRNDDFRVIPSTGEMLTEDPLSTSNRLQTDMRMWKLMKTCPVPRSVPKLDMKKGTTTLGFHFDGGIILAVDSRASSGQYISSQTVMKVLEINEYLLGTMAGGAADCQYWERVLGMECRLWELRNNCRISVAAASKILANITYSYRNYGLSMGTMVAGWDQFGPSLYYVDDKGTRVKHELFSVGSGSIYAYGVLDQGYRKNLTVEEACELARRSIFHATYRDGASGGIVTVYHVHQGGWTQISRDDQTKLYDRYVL

[8] = species: Homo sapiens; test: To identify inhibition of the IFN signalling (Jak-Stat) pathway via expression of an eGFP reporter gene under the control of an IFN-stimulated response element (ISRE) containing MxA promoter.; format: functional; details: 30 µM
[9] = target: T4, Tyrosyl-tRNA synthetase, putative (Trypanosoma cruzi (strain CL Brener)) (UniProt Q4DSP6); test: Trypanosoma cruzi tyrosyl tRNA synthetase (TcYRS) _High Tyrosine SOP; format: functional; details: 30 µM; note: in the data most compounds retested in dose-response had high values
T4 sequence (whole entry): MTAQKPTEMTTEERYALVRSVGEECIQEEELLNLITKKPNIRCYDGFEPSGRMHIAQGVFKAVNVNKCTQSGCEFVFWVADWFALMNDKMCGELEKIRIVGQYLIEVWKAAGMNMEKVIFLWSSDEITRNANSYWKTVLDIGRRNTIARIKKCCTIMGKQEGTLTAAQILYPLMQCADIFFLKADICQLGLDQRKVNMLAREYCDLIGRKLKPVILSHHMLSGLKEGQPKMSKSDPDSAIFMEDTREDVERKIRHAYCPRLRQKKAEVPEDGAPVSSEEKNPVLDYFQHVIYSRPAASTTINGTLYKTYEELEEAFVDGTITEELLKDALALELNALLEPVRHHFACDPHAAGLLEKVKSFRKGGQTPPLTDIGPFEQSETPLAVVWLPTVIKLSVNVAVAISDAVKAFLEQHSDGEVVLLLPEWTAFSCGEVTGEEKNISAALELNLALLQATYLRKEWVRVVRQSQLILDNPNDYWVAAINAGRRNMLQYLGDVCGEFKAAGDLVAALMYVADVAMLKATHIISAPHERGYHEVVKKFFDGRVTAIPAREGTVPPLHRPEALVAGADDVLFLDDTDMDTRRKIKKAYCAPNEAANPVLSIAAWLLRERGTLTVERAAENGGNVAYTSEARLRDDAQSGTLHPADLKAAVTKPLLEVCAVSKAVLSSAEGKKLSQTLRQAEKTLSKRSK

[10] = target: T4, Tyrosyl-tRNA synthetase, putative (Trypanosoma cruzi (strain CL Brener)); test: Trypanosoma cruzi tyrosyl tRNA synthetase (TcYRS) SOP; format: functional; details: 30 µM
[11] = target: Chromo domain-containing protein 1 (Saccharomyces cerevisiae (strain ATCC 204508 / S288c) (Baker's yeast)) (UniProt P32657); test: ScCHD-1 Enzyme Inhibition Assay; format: functional; details: 30 µM; note: in the data most compounds retested in dose-response had high values
Sequence of Chromo domain-containing protein 1 (Saccharomyces cerevisiae (strain ATCC 204508 / S288c) (Baker's yeast)) (P32657 whole entry, the tested form may be a part): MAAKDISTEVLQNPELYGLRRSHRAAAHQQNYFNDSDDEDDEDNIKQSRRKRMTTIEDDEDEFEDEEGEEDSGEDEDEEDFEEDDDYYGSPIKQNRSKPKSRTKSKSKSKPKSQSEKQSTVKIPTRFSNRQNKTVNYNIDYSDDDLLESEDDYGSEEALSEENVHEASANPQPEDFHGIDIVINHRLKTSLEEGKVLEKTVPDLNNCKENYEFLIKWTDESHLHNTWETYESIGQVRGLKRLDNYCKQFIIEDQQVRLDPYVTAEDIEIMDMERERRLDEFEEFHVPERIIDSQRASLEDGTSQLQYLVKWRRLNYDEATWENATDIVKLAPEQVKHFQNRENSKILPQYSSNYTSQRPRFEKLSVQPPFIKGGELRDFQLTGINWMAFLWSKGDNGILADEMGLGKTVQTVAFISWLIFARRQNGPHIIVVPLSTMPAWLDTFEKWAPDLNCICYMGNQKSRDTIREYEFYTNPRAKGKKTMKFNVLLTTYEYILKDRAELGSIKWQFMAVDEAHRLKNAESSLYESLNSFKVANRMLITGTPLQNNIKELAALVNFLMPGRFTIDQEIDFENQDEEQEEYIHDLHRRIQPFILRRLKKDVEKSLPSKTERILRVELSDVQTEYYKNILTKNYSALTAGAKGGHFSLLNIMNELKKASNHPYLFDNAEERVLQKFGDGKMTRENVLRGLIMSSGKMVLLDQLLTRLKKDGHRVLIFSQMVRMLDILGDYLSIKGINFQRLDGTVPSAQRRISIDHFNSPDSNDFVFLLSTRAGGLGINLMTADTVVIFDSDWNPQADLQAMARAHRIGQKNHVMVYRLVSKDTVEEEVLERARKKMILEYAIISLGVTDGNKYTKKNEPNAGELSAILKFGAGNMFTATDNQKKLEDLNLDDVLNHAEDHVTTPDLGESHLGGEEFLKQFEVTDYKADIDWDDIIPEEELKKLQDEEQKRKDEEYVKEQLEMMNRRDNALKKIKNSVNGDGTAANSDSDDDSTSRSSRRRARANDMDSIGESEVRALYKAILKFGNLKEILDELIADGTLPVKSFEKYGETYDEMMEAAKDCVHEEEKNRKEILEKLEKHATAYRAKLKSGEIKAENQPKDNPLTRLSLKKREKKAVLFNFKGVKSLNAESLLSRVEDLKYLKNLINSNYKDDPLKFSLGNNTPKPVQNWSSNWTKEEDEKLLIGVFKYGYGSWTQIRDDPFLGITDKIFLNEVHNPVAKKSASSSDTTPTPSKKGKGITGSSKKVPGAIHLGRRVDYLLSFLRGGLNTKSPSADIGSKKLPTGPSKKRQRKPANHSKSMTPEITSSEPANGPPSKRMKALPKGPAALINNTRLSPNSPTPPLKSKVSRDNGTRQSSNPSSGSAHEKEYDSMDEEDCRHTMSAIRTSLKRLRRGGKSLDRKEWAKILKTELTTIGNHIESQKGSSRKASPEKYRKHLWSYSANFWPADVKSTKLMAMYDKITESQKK

Sequence of Sialic acid-binding Ig-like lectin 9 (Homo sapiens) (Q9Y336 whole entry): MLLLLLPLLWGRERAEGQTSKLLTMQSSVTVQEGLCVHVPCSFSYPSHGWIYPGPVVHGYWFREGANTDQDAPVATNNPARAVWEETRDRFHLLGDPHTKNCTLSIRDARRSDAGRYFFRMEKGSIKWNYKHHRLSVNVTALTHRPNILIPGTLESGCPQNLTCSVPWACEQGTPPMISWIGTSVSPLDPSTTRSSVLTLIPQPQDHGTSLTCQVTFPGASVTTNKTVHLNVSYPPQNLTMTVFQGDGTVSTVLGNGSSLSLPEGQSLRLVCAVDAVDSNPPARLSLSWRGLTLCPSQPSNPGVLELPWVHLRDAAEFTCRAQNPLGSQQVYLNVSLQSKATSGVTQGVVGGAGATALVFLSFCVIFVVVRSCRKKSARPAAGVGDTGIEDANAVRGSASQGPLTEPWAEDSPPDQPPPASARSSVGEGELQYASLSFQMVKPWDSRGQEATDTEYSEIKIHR
Sequence of Protein translocase subunit SecA (Escherichia coli (strain K12)) (P10408 whole entry): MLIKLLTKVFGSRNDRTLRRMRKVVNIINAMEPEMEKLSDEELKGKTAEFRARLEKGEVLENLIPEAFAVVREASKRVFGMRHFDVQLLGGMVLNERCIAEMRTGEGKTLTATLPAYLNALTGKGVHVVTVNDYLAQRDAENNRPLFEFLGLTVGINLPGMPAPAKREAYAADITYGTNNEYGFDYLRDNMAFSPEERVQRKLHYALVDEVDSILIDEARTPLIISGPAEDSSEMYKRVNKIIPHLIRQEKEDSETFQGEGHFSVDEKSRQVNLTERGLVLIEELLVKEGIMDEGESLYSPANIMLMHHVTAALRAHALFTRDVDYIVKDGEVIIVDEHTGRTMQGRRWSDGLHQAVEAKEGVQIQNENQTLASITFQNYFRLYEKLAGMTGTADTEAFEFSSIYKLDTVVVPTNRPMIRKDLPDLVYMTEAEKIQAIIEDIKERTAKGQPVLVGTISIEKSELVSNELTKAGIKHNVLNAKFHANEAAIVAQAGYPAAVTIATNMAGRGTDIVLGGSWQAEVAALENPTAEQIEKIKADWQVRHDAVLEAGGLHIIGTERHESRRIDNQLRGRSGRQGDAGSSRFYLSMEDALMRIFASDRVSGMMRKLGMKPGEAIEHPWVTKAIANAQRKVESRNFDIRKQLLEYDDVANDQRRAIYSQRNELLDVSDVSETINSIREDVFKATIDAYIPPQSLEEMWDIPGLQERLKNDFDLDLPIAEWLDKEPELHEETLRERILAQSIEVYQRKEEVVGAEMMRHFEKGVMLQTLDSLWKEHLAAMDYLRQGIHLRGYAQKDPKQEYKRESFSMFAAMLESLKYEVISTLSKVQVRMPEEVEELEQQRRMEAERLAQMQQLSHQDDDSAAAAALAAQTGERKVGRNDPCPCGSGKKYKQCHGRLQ

Compound | Percent Effect [1] | Percent Effect [2] | Percent Effect [3] | Percent Effect [4] | Percent Effect [5] | Percent Effect [6] | Percent Effect [7] | Percent Effect [8] | Percent Effect [9] | Percent Effect [10] | Percent Effect [11]
O=C1NCC2(CCCN(Cc3ccccc3F)C2)Oc2ccccc21 (stereo not given) | 1.88% | 12.2% | 9.79% | -6.32% | -2.77% | 5.34% | 9.52% | 9.51% | 3.23% | 9.09% | -14.2%
CN(C)C(=O)CSc1nnc(CCNC(=O)OC(C)(C)C)o1 | -1.89% | 9.33% | 6.95% | -7.38% | -8.64% | -13.6% | 13.9% | 10.4% | -3.17% | 2.56% | -10.9%
COc1cccc(CN(C)C(=O)Nc2ccc3c(c2)OCCO3)c1 | -0.723% | 18.4% | -0.168% | -10.2% | 0.0974% | 2.37% | 26.6% | 22.9% | 1.06% | 10.4% | -8.52%
COCC(NC(=O)c1cnn(C)c1)c1cccc(C(F)(F)F)c1 (stereo not given) | -8.86% | 0% | -3.2% | -6.41% | -4.11% | 0.455% | 7.28% | -1.62% | 0% | 0% | 0.364%
O=C(c1cnn2c1OCCC2)N1CCN(C/C=C/c2ccccc2)CC1 | -2.24% | 7.79% | 3.47% | 6.1% | -1.28% | -5.81% | 8.88% | 10.8% | 5.29% | 16.7% | -8.13%
O=C(CCC(=O)N1CCCC1c1cccs1)N1CCc2sccc2C1 (stereo not given) | 1.64% | -8.11% | -5.22% | 4.27% | 5% | -1.6% | 3.42% | 19.6% | 3.45% | 3.7% | -5.21%
CCOC[C@H]1CC[C@H]2[C@H](CCN2C(=O)c2ccncc2F)O1 | -2.56% | 2.7% | 3.1% | -3.88% | 1.07% | 3.72% | 5.92% | -17.8% | 2.15% | 3.7% | -2.81%
Cc1nc2ccccc2nc1CN(C)CC1CCCN1c1cccnn1 (stereo not given) | -5.25% | 5.2% | 0.00702% | -11.8% | 3.23% | 1.47% | 5.58% | 21.9% | 10.5% | 2.35% | -19.8%
O=C(NCC1CCOC1)c1csc(-c2cccc(Cl)c2)n1 (stereo not given) | -3.12% | 10.4% | 3.54% | -3.81% | -5.24% | 0.712% | 8.62% | 25.1% | 1.94% | 14.6% | -5.77%
Cc1nc(COCc2cnc3n2CCN(CC2CCC2)C3C)cs1 (stereo not given) | -1.98% | -2.67% | -6.08% | 4.28% | 8.11% | -56.8% | 12.7% | -20.7% | -1.04% | 7.5% | -4.06%
CCC(CNC(=O)c1cc(OC)ccc1Br)N1CCc2ccccc2C1 (stereo not given) | 0.461% | 0% | 3.64% | 9.31% | -7.14% | -4.29% | 20.3% | 11.2% | -0.529% | -2.44% | -4.45%
O=C(NCC1CCOC1)c1csc(-c2ccco2)n1 (stereo not given) | -2.71% | 13% | -3.93% | -0.826% | 5.24% | -1.07% | 13.8% | 13.5% | 7.77% | 21.9% | -8.51%
NCc1cnn(-c2ccccc2C(=O)NCc2ccncc2)c1 | -3.81% | 6.76% | 13.5% | -2.83% | -2.96% | -0.232% | 6.08% | 6.53% | 3.23% | 11.7% | -5.06%
COCc1nc2cc(NCc3ccc(C)o3)ccc2o1 | -4.96% | 13.5% | -42.7% | 8.51% | 6.05% | 37.1% | 14.3% | -1.74% | 13.9% | 15.8% | -2.51%
NC(=O)COc1cccc(C(=O)Nc2cnc3n2CCCC3)c1 | -4.34% | 6.94% | -7.99% | 1.81% | -1.26% | 6.18% | 10.7% | -0.649% | 8.42% | 15.4% | -3.57%
O=C(Nc1ccccc1F)N(CCO)Cc1ccsc1 | -4.39% | 0% | 2.24% | 1.32% | -3.76% | -1.92% | -2.51% | 29.1% | -1.47% | -4.88% | 10.7%
O=C(NCc1ccco1)[C@@H]1CCO[C@@H]2CCN(c3ccncn3)C[C@H]21 | 0.562% | 2.67% | 2.84% | 5.63% | -5.02% | -56.5% | 5.64% | 3.81% | 1.04% | -25% | -8.67%
CCO[C@@H]1CO[C@@]2(CCCN(C(=O)COc3ccccc3OC)C2)C1 | 2.9% | 18.2% | 3.83% | -2.8% | 0.888% | 8.39% | 8.7% | 25.1% | 6.35% | 16.7% | -9.93%
Cc1cccc(NS(=O)(=O)c2cc(C(=O)O)oc2C)c1Cl | -6.42% | 0% | 0.702% | 9.91% | 6.18% | -4.27% | 0.338% | 3.85% | 1.94% | 9.76% | -7.97%
CN(C)c1ncccc1CNC(=O)N1CCCC1CN1CCCCC1 (stereo not given) | -3.1% | 23.4% | -3.23% | 0.716% | -2.25% | -0.356% | 9.63% | 3.33% | 7.77% | 14.6% | -9.2%

Source: ChEMBL document CHEMBL3988442, “University of Dundee, Small-Polar-MMV Screening Library” (2021)
